From PubChem BioAssay (EPA / NIEHS)
Activity calls are given as the source filed them. How the source made its calls: active means hit-call score of the fitted dose curve at least 0.9, where 1 is the maximum; inactive means score below 0.9.

Read-out: Urokinase-type plasminogen activator receptor (uPAR), PLAUR (gene 5329)
Test: BSK_4H_uPAR: BioMAP Diversity Plus: 4H Assay for Urokinase-type plasminogen activator receptor (uPAR) Biomarker Activity (AID 2283030)
Details: primary human endothelial cells (HUVEC); actives raise or lower the signal
Experimental: BSK_4H is a cell-based, multiplexed-readout assay that uses umbilical vein endothelium, a human vascular primary cell, with measurements taken at 24 hours after chemical dosing in a 96-well plate.BSK_4HAR is an assay component measured in the BSK_4H assay. It measures uPAR antibody related to regulation of gene expression using ELISA technology.Data from the assay component BSK_4HAR was analyzed into 1 assay endpoint. This assay endpoint, BSK_4HAR, was analyzed with bidirectional fitting relative to DMSO as the negative control and baseline of activity. Using a type of binding reporter, gain or loss-of-signal activity can be used to understand changes in the signaling as they relate to the gene PLAUR. Furthermore, this assay endpoint can be referred to as a primary readout, because this assay has produced multiple assay endpoints where this one serves a signaling function. To generalize the intended target to other relatable targets, this assay endpoint is annotated to the cytokine intended target family, where the subfamily is plasmogen activator.
The levels of cell surface (or secreted, indicated by the prefix "s") biomarker endpoints were measured by ELISA. Overt cytotoxicity to cells in confluent adherent cultures (all systems other than the BT system) was assessed by measuring total protein levels using sulforhodamine B (SRB) staining in parallel cultures at the time of biomarker measurements, indicated as SRB endpoints. For proliferation assays for adherent cell types, individual cell types are cultured at sub-confluence and relative cell numbers quantified by SRB staining at time points optimized for each system (48 h: 3C and CASM3C systems; 72 h: BT and HDF3CGF systems; 96 h: SAg system). SRB was performed by staining cells with 0.1% SRB after fixation with 10% TCA and reading wells at 560 nm.Viability and proliferation of PBMC (T cells) was quantified by Alamar Blue reduction for the SAg and BT systems. For PBMC viability (referred to as PBMC Cytotoxicity within the assay endpoint names), cells were plated (75,000/well in a 96-well plate) and then chemical samples added for 1 h before addition of activators, SEB and TSST-1 (20 ng/mL final concentration each). Cells were incubated for 90 h. Then, Alamar Blue (20 uL/well) (Invitrogen, Cat DAL1100) was added for 6 h, and the plates were read with a fluorescence microplate reader at 546/580 nm (excitation/emission). For PBMC proliferation, cells were plated and activated as above but incubated for only 16 h prior to addition of Alamar Blue. Plates were read after 6 h.

Row | SMILES | outcome | AC50
1 | O=C(Oc1ccc(Br)cc1)N1CCN2CCC1CC2 | inactive | 
2 | c1ccc(NNc2ccccc2)cc1 | inactive | 
3 | Cc1ccc(N=C=O)cc1N=C=O | inactive | 
4 | Oc1ccc2ccc3cccc4ccc1c2c34 |  | 30.4 µM (active)
5 | Clc1ccc(Cl)c(Cl)c1 | inactive | 
6 | OCCCBr | inactive | 
7 | ClC1=C(Cl)C2(Cl)C3C(Cl)C=CC3C1(Cl)C2(Cl)Cl (stereo not given) |  | 34.7 µM (active)
8 | [As]#[In] | inactive | 
9 | Nc1ccc([N+](=O)[O-])cc1 | inactive | 
10 | Cn1cc(-c2ccccc2)c(=O)c(-c2cccc(C(F)(F)F)c2)c1 | inactive | 
11 | CCN(CC)N=O | inactive | 
12 | COc1cc(C=O)cc2c1[C@H](COC(N)=O)[C@]1(OC(C)=O)ON2C[C@H]2[C@@H]1N2C(C)=O |  | 1.14 µM (active)
13 | CN(C)c1ccc(C(=O)c2ccc(N(C)C)cc2)cc1 | inactive | 
14 | Nc1ccc(Cl)cc1N | inactive | 
15 | COC(=O)c1ccccc1N | inactive | 
16 | CC(C)N(Cc1ccccc1)C(=O)C(C)(C)C | inactive | 
17 | Oc1ccccc1Cl | inactive | 
18 | CCOC(=O)[C@]1(c2ccccc2)Oc2ccccc2[C@@H]1N |  | 10.3 µM (active)
19 | ClCCOCCCl | inactive | 
20 | CCCCCOC(=O)c1ccccc1C(=O)OCCCCC | inactive | 

Row | SMILES | outcome | AC50
21 | CCOc1cccc(C2(N3CCN(c4ccccc4)CC3)CCC(C)CC2)c1 (stereo not given) | inactive | 
22 | CN(C)[C@@H]1C(=O)C(C(N)=O)=C(O)[C@@]2(O)C(=O)C3=C(O)c4c(O)cccc4[C@@](C)(O)[C@H]3C[C@@H]12 | inactive | 
23 | Cc1ccc(N)cc1 | inactive | 
24 | c1ccc(N=Nc2ccccc2)cc1 | inactive | 
25 | Nc1ccc(Oc2ccc(N)cc2)cc1 | inactive | 
26 | CCCCC(CC)COC(=O)c1ccc(C(=O)OCC(CC)CCCC)c(C(=O)OCC(CC)CCCC)c1 (stereo not given) | inactive | 
27 | COP(=S)(OC)SCN1C(=O)c2ccccc2C1=O | inactive | 
28 | CCCCCCCCCCCCCN1CC(C)OC(C)C1 (stereo not given) | inactive | 
29 | CN(C)c1ccccc1 | inactive | 
30 | CCC(C)c1ccc(O)cc1 (stereo not given) | inactive | 
31 | Brc1ccc(Oc2ccccc2)cc1 | inactive | 
32 | N#CC(Br)(Br)C(N)=O | inactive | 
33 | CC(C)(O)c1cnn2c(-c3ccc(F)c(-c4c(F)cccc4C#N)c3)cnc2n1 | inactive | 
34 | OCCCl | inactive | 
35 | Clc1ccccc1Cl | inactive | 
36 | CCC[CH2][Sn]([Cl])([CH2]CCC)[CH2]CCC |  | 0.148 µM (active)
37 | c1ccc(C2CO2)cc1 (stereo not given) | inactive | 
38 | Cc1cc(N=Nc2ccccc2C)ccc1N |  | 1.95 µM (active)
39 | CCN(CC)CCO | inactive | 
40 | CCCSC(=O)N(CCC)CCC | inactive | 
